# From PubChem
# NS1 function inh – qHTS Assay for Inhibitors of Influenza NS1 Protein Function; Potency, µM (highest dose often 46.1 µM), for the others: at the top dose activity, positive = more growth; hit rate 0.4% among 270,000; AID 2326, 2010; calls by dose curve; note: potency is the fitted concentration of half-maximal effect; actives are rising curves; nearly all actives have a fitted effect of over 50% in size
#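 Read-out: OD600 growth recovery of NS1-expressing budding yeast. Cells grown overnight at 30C in -URA glucose medium, washed, resuspended and diluted 1:100 in 2% galactose assay medium, pH 6.0. Same strain lacking NS1 served as positive control.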
# Cycloheximide cs – Cycloheximide Counterscreen for Small Molecule Inhibitors of Shiga Toxin; cell reporter, cycloheximide protein synthesis inhibition counterscreen; max response, %; hit rate 12% among 300,000; in the data active = max response mostly above about 13%, no sharp cut-off; inactive = mostly below about 14%; note: read at 38.3 µM for the half of the compounds with a filed dose; 0% is about no effect
# Pf growth 48h – Primary qHTS for delayed death inhibitors of the malarial parasite plastid, 48 hour incubation; P. falciparum luciferase growth in erythrocytes, 48 h; hit rate 5.9% among 310,000; Potency, µM (series often up to 28.7 µM), without a hit: at the highest dose activity change, negative = inhibition, hits mostly inhibitors; AID 504832, 2011; note: potency is the fitted concentration of half-maximal effect; % is set by controls: 0 for no effect and ±100 for the full control effect
#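 Compounds are pin-transferred into medium, infected erythrocytes (2% hematocrit, 0.1% parasitemia final) are added, and plates sit one parasite generation at 37 C in 5% CO2. Detection reagent is then added and luminescence measured.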
# Shiga toxin inh – A qHTS for Small Molecule Inhibitors of Shiga Toxin | AID 2315, 2010 | Vero cells, Shiga toxin protein synthesis inhibition reporter | hit rate 9.2% among 290,000 | inhibition, % at 38.7 µM; in the data active = inhibition mostly above about 28%, no sharp cut-off; inactive = mostly below about 43%; note: 0% is about no effect
# Pf growth 96h – Primary qHTS for delayed death inhibitors of the malarial parasite plastid, 96 hour incubation | hit rate 6.9% among 320,000 | Potency, µM (highest dose often 28.7 µM), for inactives: at the highest dose activity change, negative = inhibition, most hits filed as inhibitors | P. falciparum luciferase reporter growth, 96 h; note: potency is the fitted concentration of half-maximal effect; % is set by controls: 0 for no effect and ±100 for the full control effect
#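 Two-generation exposure (96 h) targets delayed-death phenotype. Reporter parasites carrying integrated firefly luciferase, in red cells at 2% hematocrit and 0.05% parasitemia final, kept at 37 C, 5% CO2; luminescence loss indicates inhibition.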
# * marks the source's active call; other numbers are inactive results; ? = inconclusive; . = no result given. Compounds with a hit are over-represented: about 21% of the library has one in this group of screens. Unless noted, calls come from the whole dose curve; as a rule, active = well fitted inhibition curve with a large enough effect; inconclusive = small, poorly fitted or top-dose-only effect, or another doubt; inactive = no such curve, though single readings can be large or run the other way.
SMILES,NS1 function inh,Cycloheximide cs,Pf growth 48h,Shiga toxin inh,Pf growth 96h
CCOC(=O)N1CCN(C(=O)CN(c2ccc(Cl)c(C(F)(F)F)c2)S(C)(=O)=O)CC1,-0.9%,-8.4,-18.1%,-10.4,3.5%
COc1ccccc1N1CCN(/N=C/c2ccc([N+](=O)[O-])cc2)CC1,18.5%,21.2*,33.9%,13.1,10.4µM*
Cc1cc(NC(=O)c2cc(C(C)C)on2)nn1Cc1ccc(Cl)cc1,-48.6%,14.5,.,50.3,9.28µM*
COc1ccc(N2CCN(C(=O)CCS(=O)(=O)c3ccc(C)cc3)CC2)cc1,-1.5%,-2.5,0.0%,-8.8,-7.1%
Cc1ccc(NC(=O)C2(C)Cc3ccccc3C(=O)O2)cc1 (stereo unspecified),-4.0%,10.2,1.7%,17.7,24.4%
C=C(C)C(=O)Nc1nnc(-c2ccccc2C)s1,9.4%,33.6*,-23.6%,24.3,-8.7%
CC(=O)Oc1ccc2occ(/C=N/c3cc(=O)[nH]c(=S)[nH]3)c(=O)c2c1,?,-0.9,?,-3.3,?
Cc1ccccc1C(=O)Nc1nc2n(n1)C(c1ccccc1)CC(=O)N2 (stereo unspecified),1.1%,-4.4,-3.6%,-6.9,.
Cc1cc(C)c2nc(NNC(=O)c3ccc(S(=O)(=O)N4CCCC(C)C4)cc3)sc2c1 (stereo unspecified),24.4%,-3.7,?,-11.0,2.33µM*
COc1cccc(OCC(O)CNC(=O)c2oc3ccc(C)cc3c2C)c1 (stereo unspecified),-38.7%,-1.8,-4.2%,-6.7,?
C=CCN=C(NC#N)SC,10.9%,-0.7,0.233µM*,-4.9,26.3%
Cc1ccc2c(COC(=O)c3ccccc3Cl)cc(=O)oc2c1,-6.9%,42.1*,213.7%,59.0*,38.6%
CCCCNC(=O)c1onc(CSc2nc3ccccc3[nH]2)c1C(=O)NCCCC,18.6%,-0.7,1.47µM*,-1.7,3.29µM*
COc1cc(OC)c2ccc(=O)oc2c1C(CCN1CCCCC1)c1ccc(N(C)C)cc1 (stereo unspecified),-9.6%,7.2,?,2.0,?
CCOC(=O)C(C)On1c(-c2cccc(Cl)c2)nc2ccc([N+](=O)[O-])cc21 (stereo unspecified),-152.3%,45.7*,?,101.9*,.
COc1ccc(C2SCC(=O)N2c2nnc(C34CC5CC(CC(C5)C3)C4)s2)cc1 (stereo unspecified),15.8%,0.7,0.2%,-4.1,0.0%
CSCC[C@H](NC(=O)c1ccc(NC[C@@H](N)CS)cc1-c1ccccc1)C(=O)O,.,-5.3,.,-9.2,.
COc1ccc(CNCc2c(C(=O)N(C)C)nc3ccc(Cl)cn23)c(OC)c1,1.4%,5.2,?,9.9,?
O=[N+]([O-])c1ccc(Oc2cccc(Br)c2)c2ccncc12,-54.7%,3.5,11.7µM*,20.6,.
Nc1c(C(=O)Nc2cccc(C(=O)O)c2)sc2nc3c(cc12)CCCC3,12.0%,17.6*,98.5%,49.2,0.7%
Brc1ccc2c(c1)CN1CCCC1=N2,1.8%,-3.4,10.4µM*,-12.2,?
CC(C)(Cc1ccccc1)/[N+]([O-])=C\c1ccccc1,.,.,-7.1%,.,62.0%
CCN(CC)C(=O)CSc1nc(OC)cc(=O)[nH]1,8.1%,-2.9,-12.6%,-10.5,9.1%
COc1cc(CNCCc2ccccc2F)ccc1OCC(=O)N1CCCCC1,.,-3.5,-27.2%,1.3,13.1µM*
CCOC(=O)C1CCN(S(=O)(=O)c2ccc3c(c2)CC(C)N3C(=O)C2CCC2)CC1 (stereo unspecified),-23.7%,3.8,-20.3%,-3.0,?
SMILES,NS1 function inh,Cycloheximide cs,Pf growth 48h,Shiga toxin inh,Pf growth 96h
c1ccc(COc2cccc(CN3CCc4ccccc4C3)c2)cc1,-0.3%,40.8*,-3.9%,105.1*,?
Cc1ccc(CSc2nccc(-c3c(C)nc4ccccn34)n2)cc1,0.0%,1.4,13.1µM*,-5.2,?
COC(=O)c1[nH]c2cc(OC)c(OC)cc2c1NC(=O)CN1C[C@H]2C[C@@H](C1)c1cccc(=O)n1C2,.,.,-5.5%,.,?
O=C(Nc1ccc(Cl)cc1)Nc1nnc(SCc2ccc(Cl)cc2)s1,0.8%,-7.5,-7.3%,-14.5,5.22µM*
CC(=O)c1cccc(NC(=O)C(C)OC(=O)/C=C/c2cccs2)c1 (stereo unspecified),.,.,1.1%,.,79.8%
COc1cc2c(cc1OC)C(c1ccccc1)=NCC2,14.7%,1.5,14.5%,-4.5,?
CN1C[C@@H]2C(c3ccc(Cl)nc3)C3(c4cccnc4)CC2(C3)[C@H]1c1ccccc1 (stereo partly specified),-1.4%,9.4,10.4µM*,-0.8,10.4µM*
CCOc1ccccc1NC(=O)c1cccc(S(=O)(=O)N(Cc2ccccc2)c2ccccc2OC)c1,1.5%,-2.0,0.0%,-9.9,2.62µM*
COc1ccc(/C=C/C(=O)Nn2cnnc2)cc1,7.1%,-1.9,2.7%,12.3,?
Cc1cc(S(=O)(=O)N2CCOCC2)ccc1OCC(=O)Nc1ccc(Br)cc1F,-0.2%,-4.4,15.7%,-5.2,?
Oc1ccc(Cl)cc1CNc1ccc(Br)cn1,-38.9%,45.2*,?,110.6*,-2.8%
CC(=O)N(C1=C(N)C(=O)c2ccccc2C1=O)C(C)C,.,2.2,13.1µM*,-12.2,9.28µM*
Cc1ccc(OCCCC(=O)Nc2nccs2)cc1,-8.9%,23.0*,25.8%,42.4*,?
CCOC(=O)c1nnn(-c2nonc2N)c1CSc1ccccc1,-10.6%,-4.6,.,-4.0,3.29µM*
O=C(Cc1ccccc1)Nc1ccnn1C1CCN(Cc2nccs2)CC1,-2.0%,-2.5,-3.4%,-2.2,18.9%
COC(=O)c1cc(NS(=O)(=O)c2ccc(N3CCOCC3)c(NC(C)=O)c2)cc(C(=O)OC)c1,-0.1%,-3.6,1.6%,-6.3,?
COC(=O)c1ccccc1C(=O)N1CCCC(C(=O)c2ccc(OC)c(OC)c2)C1 (stereo unspecified),-9.3%,1.2,-14.7%,-2.2,-3.2%
Cc1ccc(S(=O)(=O)Nc2ccccc2N2CCOCC2)cc1,-7.1%,-4.7,86.9%,8.4,-1.4%
Cc1[nH]c(=O)[nH]c(=O)c1N1CCOCC1,2.9%,-1.2,1.6%,-8.8,16.8%
CSc1ccc(C2C(C#N)=C(N)N(c3ccccc3)C3=C2C(=O)CCC3)cc1 (stereo unspecified),-22.0%,16.8,13.1µM*,-5.7,0.0%
O=C1/C(=C\c2cccs2)Sc2ccc3ccccc3c21,-4.7%,47.6*,105.4%,84.3*,11.7%
C[C@H](NC(=O)c1ccccc1F)C(=O)N1CCC2(CC1)NCCc1[nH]cnc12,7.4%,-2.5,9.4%,-7.6,17.9%
CCCCNC(=O)COC(=O)c1ccc(C)c(NC(=O)c2ccco2)c1,.,3.4,-0.4%,17.1,-0.1%
O=C(Nc1cccc(Cl)c1)N1CCCCCC1,-18.7%,14.9*,30.7%,23.1,?
CC12CS(=O)(=O)CC1SC(=S)N2Cc1ccccc1 (stereo unspecified),.,-3.9,4.7%,-9.5,0.0%
